Results reported in PubChem BioAssay AID1159580 (chemical genetic matrix, 2015).
About 2,000 (36%) of roughly 5,500 compounds were called active. About 18% were inconclusive and are not listed. Rule as the data show it: active = normalized growth mostly below about 0.91 (no sharp cut-off); inconclusive = no clear call, values can overlap the other calls; inactive = mostly above about 0.92. This is one part of the list.

Assay: chemical genetic growth profiling, strain panel (AID 1159580);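 also: tested at 20 µM; growth read once vehicle control cultures reached saturation at 30 °C; 1 = growth at the plate median or of vehicle wells; lower values mean less growth of the strain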
Conditions: S. cerevisiae deletion strains, growth OD

Measured: normalized growth

COc1cc2ccc(=O)oc2c(OC)c1OC
inactive: locus YAL021C, strain ccr4, hits give low values 1 | locus YAL026C, strain drs2, hits give low values 0.983 | locus YAL030W, strain snc1, hits give low values 0.98 | locus YBL061C, strain skt5, hits give low values 0.997 | locus YBR009C, strain hhf1, hits give low values 0.998 | locus YBR021W, strain FUR4, hits give low values 0.97 | locus YBR023C, strain chs3, hits give low values 0.995 | locus YBR171W, strain sec66, hits give low values 0.974 | locus YBR229C, strain ROT2, hits give low values 1.02 | locus YBR231C, strain swc5, hits give low values 1.02 | locus YBR279W, strain paf1, hits give low values 0.991 | locus YCL011C, strain gbp2, hits give low values 0.977 | locus YCL016C, strain dcc1, hits give low values 0.971 | locus YCL029C, strain bik1, hits give low values 1.03 | locus YCL069W, strain vba3, hits give low values 0.975 | locus YCR088W, strain abp1, hits give low values 0.98 | locus YDL005C, strain med2, hits give low values 0.977 | locus YDL035C, strain GPR1, hits give low values 1.04 | locus YDL040C, strain nat1, hits give low values 0.978 | locus YDL074C, strain BRE1, hits give low values 1.03 | locus YDL101C, strain DUN1, hits give low values 1.02 | locus YDL134C, strain PPH21, hits give low values 1.02 | locus YDL185W, strain tfp1, hits give low values 1.03 | locus YDL192W, strain arf1, hits give low values 1.01 | locus YDR001C, strain nth1, hits give low values 1 | locus YDR069C, strain doa4, hits give low values 0.99 | locus YDR101C, strain arx1, hits give low values 1 | locus YDR137W, strain rgp1, hits give low values 0.997 | locus YDR159W, strain sac3, hits give low values 1.04 | locus YDR162C, strain NBP2, hits give low values 1.05 | locus YDR195W, strain ref2 0.984 | locus YDR297W, strain sur2, hits give low values 0.997 | locus YDR318W, strain mcm21, hits give low values 1.03 | locus YDR334W, strain swr1, hits give low values 0.98 | locus YDR335W, strain msn5, hits give low values 0.973 | locus YDR388W, hits give low values 1.02 | locus YDR392W, strain spt3, hits give low values 1 | locus YDR502C, strain sam2, hits give low values 1.02 | locus YEL003W, strain gim4, hits give low values 0.968 | locus YEL037C, strain rad23, hits give low values 0.987 | locus YEL061C, strain CIN8 (second series), hits give low values 0.996 | locus YER015W, strain faa2, hits give low values 0.995 | locus YER016W, strain bim1, hits give low values 0.959 | locus YER110C, hits give low values 1.01 | locus YER111C, strain swi4, hits give low values 0.979 | locus YER155C, strain BEM2 (second series), hits give low values 0.982 | locus YER155C, strain BEM2, hits give low values 1 | locus YER167W, strain BCK2, hits give low values 1.02 | locus YFR010W, strain ubp6, hits give low values 1.01 | locus YGL078C, strain dbp3, hits give low values 1.04 | locus YGL086W, strain mad1, hits give low values 1 | locus YGL167C, strain pmr1, hits give low values 0.983 | locus YGL173C, strain kem1, hits give low values 0.956 | locus YGL227W, strain vid30, hits give low values 0.976 | locus YGL240W, strain doc1, hits give low values 0.985 | locus YGL248W, strain PDE1, hits give low values 1.03 | locus YGL253W, strain hxk2, hits give low values 0.992 | locus YGR135W, strain pre9, hits give low values 1.04 | locus YGR229C, strain SMI1, hits give low values 1.01 | locus YGR252W, strain gcn5, hits give low values 1 | locus YHR013C, strain ard1, hits give low values 0.953 | locus YHR027C, strain rpn1, hits give low values 0.996 | locus YHR079C, strain IRE1 (second series), hits give low values 1.01 | locus YHR094C, strain hxt1, hits give low values 1.02 | locus YHR129C, strain ARP1, hits give low values 1.01 | locus YHR142W, strain chs7, hits give low values 0.951 | locus YHR200W, strain rpn10, hits give low values 1.02 | locus YIL066C, strain RNR3, hits give low values 1.03 | locus YIL073C, strain SPO22, hits give low values 1.07 | locus YIL125W, strain kgd1, hits give low values 1.01 | locus YIR030C, strain dcg1, hits give low values 1.02 | locus YJL092W, strain hpr5, hits give low values 0.967 | locus YJL095W, strain BCK1 (second series), hits give low values 0.978 | locus YJL095W, strain BCK1, hits give low values 1.02 | locus YJL115W, strain asf1, hits give low values 0.987 | locus YJL129C, strain trk1, hits give low values 0.961 | locus YJL134W, strain LCB3, hits give low values 1.01 | locus YJL154C, strain vps35, hits give low values 0.979 | locus YJL164C, strain tpk1, hits give low values 0.991 | locus YJL166W, strain qcr8, hits give low values 0.978 | locus YJL168C, strain set2, hits give low values 1.02 | locus YJL187C, strain SWE1 (second series), hits give low values 1.02 | locus YKL009W, strain mrt4, hits give low values 1.07 | locus YKL068W, hits give low values 0.996 | locus YKL085W, strain MDH1 (second series), hits give low values 1.01 | locus YKL085W, strain MDH1, hits give low values 1.01 | locus YKL160W, strain elf1, hits give low values 0.965 | locus YKL190W, strain CNB1, hits give low values 1.01 | locus YKR001C, strain vps1, hits give low values 0.992 | locus YKR026C, strain gcn3, hits give low values 1 | locus YKR091W, strain srl3, hits give low values 0.964 | locus YLL001W, strain dnm1, hits give low values 0.987 | locus YLL026W, hits give low values 0.992 | locus YLL041C, strain sdh2, hits give low values 0.979 | locus YLR027C, strain aat2, hits give low values 0.987 | locus YLR039C, strain RIC1, hits give low values 1.07 | locus YLR058C, strain SHM2, hits give low values 1.04 | locus YLR102C, strain apc9, hits give low values 1.02 | locus YLR221C, strain rsa3, hits give low values 1.02 | locus YLR258W, strain gsy2, hits give low values 0.992 | locus YLR262C, strain YPT6 (second series), hits give low values 1 | locus YLR268W, strain sec22, hits give low values 1.03 | locus YLR320W, strain mms22, hits give low values 1.02 | locus YLR342W, strain FKS1, hits give low values 0.979 | locus YLR357W, strain rsc2, hits give low values 0.964 | locus YLR370C, strain arc18, hits give low values 0.979 | locus YLR371W, strain rom2, hits give low values 1.01 | locus YLR384C, strain iki3, hits give low values 0.991 | locus YLR418C, strain cdc73, hits give low values 1.03 | locus YML016C, strain PPZ1, hits give low values 1.03 | locus YML032C, strain rad52, hits give low values 0.996 | locus YML120C, strain ndi1, hits give low values 0.979 | locus YML124C, strain tub3, hits give low values 1.02 | locus YMR058W, strain fet3, hits give low values 0.974 | locus YMR078C, strain ctf18, hits give low values 1.02 | locus YMR125W, strain sto1, hits give low values 0.976 | locus YMR129W, hits give low values 0.991 | locus YMR205C, strain PFK2, hits give low values 0.995 | locus YMR223W, strain ubp8, hits give low values 0.999 | locus YMR231W, strain pep5, hits give low values 0.98 | locus YMR307W, strain GAS1, hits give low values 1.07 | locus YNL067W, strain RPL9B, hits give low values 1.02 | locus YNL071W, strain lat1, hits give low values 0.999 | locus YNL153C, strain GIM3, hits give low values 1.02 | locus YNL209W, strain ssb2, hits give low values 0.976 | locus YNL233W, strain BNI4, hits give low values 1.01 | locus YNL248C, strain rpa49, hits give low values 0.962 | locus YNL250W, strain rad50, hits give low values 1.03 | locus YNL271C, strain bni1, hits give low values 1.02 | locus YNL298W, strain CLA4, hits give low values 0.999 | locus YNL307C, strain MCK1, hits give low values 1.03 | locus YNL322C, strain KRE1 (second series), hits give low values 0.971 | locus YNL322C, strain KRE1, hits give low values 1.02 | locus YNR049C, strain mso1, hits give low values 0.954 | locus YNR052C, strain pop2, hits give low values 1.02 | locus YOL006C, strain TOP1, hits give low values 1.06 | locus YOL012C, strain htz1 1.05 | locus YOL147C, strain pex11, hits give low values 1.01 | locus YOR001W, strain rrp6, hits give low values 1.02 | locus YOR061W, strain CKA2, hits give low values 1.04 | locus YOR069W, strain VPS5, hits give low values 1.01 | locus YOR070C, strain gyp1, hits give low values 0.994 | locus YOR080W, strain dia2, hits give low values 0.968 | locus YOR083W, strain WHI5, hits give low values 0.952 | locus YOR106W, strain vam3, hits give low values 0.969 | locus YOR136W, strain idh2, hits give low values 1.03 | locus YOR144C, strain elg1, hits give low values 1.02 | locus YOR184W, strain ser1, hits give low values 1.04 | locus YOR265W, strain rbl2, hits give low values 0.994 | locus YOR270C, strain vph1, hits give low values 0.957 | locus YOR290C, strain snf2, hits give low values 0.964 | locus YOR316C, strain cot1, hits give low values 1.02 | locus YPL051W, strain arl3, hits give low values 0.982 | locus YPL078C, strain atp4, hits give low values 0.966 | locus YPL106C, strain sse1, hits give low values 0.977 | locus YPL240C, strain hsp82, hits give low values 0.986 | locus YPR119W, strain clb2, hits give low values 1.01 | locus YPR141C, strain kar3, hits give low values 1.02 | locus YPR163C, strain tif3, hits give low values 1.03 | locus YPR167C, strain met16, hits give low values 1.04 | strain wtn01, hits give low values 1.02
